Measured values taken from PubChem BioAssay (NCATS).
Several values for one entry are separate records, joined by “and”; a condition that tells them apart may be missing. Identical values can stand only once. Inconclusive results are not listed. Activity calls are given as the source filed them. Unless noted, calls follow the shape of the dose curve; as a rule, active = well fitted curve in the direction sought with a large enough effect; inconclusive = small, poorly fitted or top-dose-only effect, or another doubt; inactive = no such curve, though single readings can be large; an effect the other way counts as inactive or inconclusive.

Columns and labels:
[1] = Cell Viability - HUV-EC-C (AID 542); also: % is scaled to controls: 0 for no effect and ±100 for the full control effect; nearly all actives have a fitted effect of over 35% in size
Summary of the method: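 HUV-EC-C human vascular endothelial cells, 1000/well, exposed to compound for 40 hr at 37 °C in complete medium. Intracellular ATP was read by CellTiter-Glo luminescence. AC50 came from Hill-equation fits of concentration-response data.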

[2] = Cellular Toxicity (caspase-3) NIH 3T3 (AID 666);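 also: caspase signal read after 16 h compound exposure; 0% = DMSO basal and 100% = 100 µM tamoxifen stimulation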
Summary of the method: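 Mouse NIH 3T3 fibroblasts (1000/well) treated 16 h at 37 C; caspase-3/7 activity measured by Caspase-Glo 3/7 luminescence after 20 min. Normalized to DMSO and 100 uM tamoxifen; AC50 from Hill fits.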

[3] = biological target: Cytochrome P450 3A4 (Homo sapiens) (UniProt P08684); assay: qHTS Assay for Inhibitors and Substrates of Cytochrome P450 3A4 (AID 884); also: nearly all actives have a fitted effect of over 50% in size; also: potency is read from the fitted curve at half-maximal effect
Summary of the method: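 20 nM human CYP3A4 with 25 uM Luciferin-PPXE (at KM) in 200 mM KPO4, preincubated 10 min with compound; NADPH regeneration started a 60 min RT reaction. Luciferin detected by luminescence, normalized to 57 uM ketoconazole as full inhibition.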

[4] = MultiTox-Fluor Cytotoxicity Assay - LYMP1-003 - Dead Cells (AID 961); also: nearly all actives have a fitted effect of over 70% in size
Summary of the method: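 LYMP1-003 lymphoblastoid, 2500 cells/well, 5 hr settle then 16 hr cpd at 37 C; MultiTox-Fluor reagent 60 min RT; Ex/Em 485/520 dead-cell signal; norm. DMSO = 0%, 15 uM tetraoctylammonium bromide = 100%; Hill AC50.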

[5] = Cell Viability - LYMP1-002 - Assay at 24 hr (AID 993); also: % is scaled to controls: 0 for no effect and ±100 for the full control effect
Summary of the method: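 Human lymphoblastoid LYMP1-002 cells (2500/well) treated 24 h at 37 °C; viability as intracellular ATP by CellTiter-Glo luminescence. Tetraoctylammonium bromide as positive control; AC50 from Hill-equation fits of qHTS concentration-response.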

[6] = biological target: Glucocorticoid receptor (Homo sapiens) (UniProt P04150); assay: qHTS assay for small molecule agonists of glucocorticoid receptor signaling (AID 588532; active = well fitted curve in the direction sought with a large enough effect in the signal ratio, with a control signal flat; the % refers to the signal ratio;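 also: 100% = dexamethasone at 0.1 µM and 0% = DMSO only wells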); conditions: HeLa MMTV-bla, beta-lactamase ratio, agonist, 18 h; stronger effect = higher value; percent of dexamethasone control, DMSO zero
Summary of the method: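 MMTV-bla HeLa, beta-lactamase reporter; medium with 1% charcoal/dextran-stripped FBS; cpds up to 92 uM, 18 h, 37 C; CCF4 readout 460/530 nm; Hill fit → EC50, efficacy vs 0.1 uM dexamethasone = 100%.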

[7] = biological target: Glucocorticoid receptor (Homo sapiens) (UniProt P04150); assay: qHTS assay for small molecule antagonists of glucocorticoid receptor signaling (AID 588533; active = well fitted inhibition curve with a large enough effect in the signal ratio, with a control signal flat, not every such curve was filed as active; the % refers to the signal ratio;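 also: cells stimulated with 2 nM dexamethasone as agonist; % is scaled to controls: 0 for no effect and ±100 for the full control effect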)
Summary of the method: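 Antagonist-mode qHTS: compound titrations added to GRE-bla HeLa cells, then dexamethasone 2 nM final; 18 h, 37 C. CCF4 FRET fluorescence normalized to dexamethasone and DMSO; IC50 from Hill fit.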

[8] = biological target: Peroxisome proliferator-activated receptor delta (Homo sapiens) (UniProt Q03181); assay: qHTS assay for small molecule antagonists of peroxisome proliferator-activated receptor delta signaling (AID 588535; active = well fitted inhibition curve with a large enough effect in the signal ratio, with a control signal flat, not every such curve was filed as active; the % refers to the signal ratio)
Summary of the method: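 Reporter: UAS-bla under PPAR-delta response element, HEK293T host. Medium: 2% charcoal/dextran FBS. Dosing: titration, 18 hrs, 37 C. Detection: CCF4, 2 hrs RT, 405 ex/460 and 530 em.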

[9] = biological target: Peroxisome proliferator-activated receptor gamma (Homo sapiens) (UniProt P37231); assay: qHTS assay for small molecule agonists of peroxisome proliferator-activated receptor gamma signaling (AID 588536; active = well fitted curve in the direction sought with a large enough effect in the signal ratio, with a control signal flat, not every such curve was filed as active; the % refers to the signal ratio;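 also: 0% = DMSO basal wells and 100% = rosiglitazone at 2 µM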)
Summary of the method: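 Test agents, titrated, stimulated HEK293 UAS-bla cells overnight (16 h, 37 C). Substrate CCF4 was then added for two hours at room temperature before fluorescence reading.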

[10] = biological target: Vitamin D3 receptor (Homo sapiens) (UniProt P11473); assay: qHTS assay for small molecule agonists of vitamin D receptor signaling (AID 588543; calls by dose curve;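 also: 0% = DMSO basal and 100% = reference agonist control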)
Summary of the method: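 Agonist-mode beta-lactamase reporter: HEK293T VDR-UAS-bla cells in charcoal-stripped 2% FBS, compound series 16 h 37 C, CCF4 2 h RT. EC50 from Hill fit, scaled against DMSO and 50 nM calcitriol control.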

[11] = biological target: Voltage-gated inwardly rectifying potassium channel KCNH2 (Homo sapiens) (UniProt Q12809); assay: qHTS Assay for Small Molecule Inhibitors of the Human hERG Channel Activity (AID 588834);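 also: top concentration of the series differs between compounds; % is scaled to controls: 0 for no effect and ±100 for the full control effect; lower thallium flux fluorescence means stronger hERG block; nearly all actives have a fitted effect of over 50% in size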
Summary of the method: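 Kinetic FDSS fluorescence; U2OS + hERG BacMam (~100 virus particles/cell); FluxOR Tl+ flux; ~10 min cpd; AC50 (Hill).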

[12] = qHTS assay for small molecule agonists of the antioxidant response element (ARE) signaling pathway (AID 651741; active = well fitted activation curve with a large enough effect in the signal ratio; the % refers to the signal ratio; also: potency is read from the fitted curve at half-maximal effect; as to activation: % of control where 0% means no effect)
Summary of the method: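 Compounds in DMSO are pinned onto HepG2 ARE-bla cells (2,000/well) that were preincubated 5 h; plates stay 16 h at 37 C, then beta-lactamase activity is detected with LiveBLAzer B/G substrate by fluorescence.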

[13] = qHTS assay for small molecule activators of the nuclear factor-kappa B (NF-kB) signaling pathway (AID 651749; active = well fitted activation curve with a large enough effect in the signal ratio; the % refers to the signal ratio; also: series mostly up to about 77 µM; % of control where 0% means no effect); conditions: NF-kB-bla ME-180 cells, beta-lactamase FRET ratio, 16 h; stronger effect = higher value
Summary of the method: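 Screening used 2,000 ME-180 reporter cells per well exposed to pinned compound (23 nL) or DMSO; after 16 hr at 37C, beta-lactamase expression under NF-kB control was assessed through FRET.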

[14] = biological target: Tumor necrosis factor (Homo sapiens) (UniProt P01375); assay: qHTS assay to identify small molecules that stimulate Tumor Necrosis Factor-alpha (TNF-alpha) secretion (AID 651757; active = well fitted curve in the direction sought with a large enough effect in the signal ratio; the % refers to the signal ratio; also: potency is read from the fitted curve at half-maximal effect)
Summary of the method: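 THP-1 cells (3000/well) exposed to compounds 17 hrs at 37 C. Secreted TNF-alpha detected by HTRF with cryptate- and XL665-labeled anti-TNF-alpha antibodies after 3 hr at room temperature.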

[15] = qHTS assay for small molecule antagonists of the retinoid-related orphan receptor gamma (ROR-gamma) signaling pathway - cell viability counter screen (AID 720652; active = well fitted curve in the direction sought with a large enough effect in the repeat runs; an effect the other way counts as inactive or inconclusive;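 also: series mostly up to about 92 µM; compound exposure lasted 16 hr before ATP read; % is scaled to controls: 0 for no effect and ±100 for the full control effect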)
Summary of the method: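 CHO cells carrying TET-inducible ROR and RORE-luciferase reporter, plated 5 hr, then dosed with compound plus doxycycline. After 16 hr at 37 C, viability read as intracellular ATP by CellTiter-Glo luminescence.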

[16] = qHTS assay for small molecule activators of the human pregnane X receptor (PXR) signaling pathway (AID 720659; call rule not given here; also: 0% is about no effect)
[17] = biological target: Estrogen receptor (Homo sapiens) (UniProt P03372); assay: qHTS assay for small molecule antagonists of estrogen receptor alpha signaling (AID 588513; active = well fitted curve in the direction sought with a large enough effect in the signal ratio, with a control signal flat, not every such curve was filed as active; the % refers to the signal ratio; also: % is scaled to controls: 0 for no effect and ±100 for the full control effect)
Summary of the method: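 Antagonist mode: inhibition of 0.5 nM 17-beta-estradiol-driven beta-lactamase reporter in HEK 293 ER-alpha-UAS-bla cells, 18 h at 37C, CCF4 readout after 2 h at RT. Normalised to estradiol and DMSO; titration fitted to Hill.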

[18] = biological target: Nuclear receptor ROR-gamma (Homo sapiens) (UniProt P51449); assay: qHTS assay for small molecule antagonists of the retinoid-related orphan receptor gamma (ROR-gamma) signaling pathway (AID 651802);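 also: luciferase reporter luminescence driven by ROR response element; series mostly up to about 92 µM; % is scaled to controls: 0 for no effect and ±100 for the full control effect; nearly all actives have a fitted effect of over 60% in size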
Summary of the method: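 CHO cells with TET-inducible ROR-gamma and RORE-luciferase reporter, dosed then doxycycline-induced. After 16 h at 37C, One-Glo luminescence read; decreased signal indicates antagonism.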

[19] = Cell Viability - LYMP2-026 (AID 989); also: % is scaled to controls: 0 for no effect and ±100 for the full control effect; nearly all actives have a fitted effect of over 50% in size
Summary of the method: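 Human lymphoblastoid LYMP2-026 cells, 2500/well, exposed to compound 24 h at 37 C in complete medium. Viability as intracellular ATP by CellTiter-Glo luminescence; AC50 from Hill fits of qHTS concentration-response.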

[20] = biological target: Estrogen receptor (Homo sapiens) (UniProt P03372); assay: qHTS assay for small molecule agonists of estrogen receptor alpha signaling (AID 588514; calls by dose curve;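 also: 0% = vehicle only and 100% = reference agonist; nearly all actives have a fitted effect of over 70% in size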)
Summary of the method: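 ER-alpha-UAS-bla GripTite HEK293 cells, 5000/well in 2% charcoal/dextran-stripped FBS medium, treated with compound titrations 18 h at 37 C. CCF4 beta-lactamase read by fluorescence after 2 h RT; normalised to 20 nM 17-beta-estradiol (100%) and DMSO (0%), Hill fit for EC50 and efficacy.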

Peroxisome proliferator-activated receptor delta (Homo sapiens), sequence (Q03181 whole entry, looked up): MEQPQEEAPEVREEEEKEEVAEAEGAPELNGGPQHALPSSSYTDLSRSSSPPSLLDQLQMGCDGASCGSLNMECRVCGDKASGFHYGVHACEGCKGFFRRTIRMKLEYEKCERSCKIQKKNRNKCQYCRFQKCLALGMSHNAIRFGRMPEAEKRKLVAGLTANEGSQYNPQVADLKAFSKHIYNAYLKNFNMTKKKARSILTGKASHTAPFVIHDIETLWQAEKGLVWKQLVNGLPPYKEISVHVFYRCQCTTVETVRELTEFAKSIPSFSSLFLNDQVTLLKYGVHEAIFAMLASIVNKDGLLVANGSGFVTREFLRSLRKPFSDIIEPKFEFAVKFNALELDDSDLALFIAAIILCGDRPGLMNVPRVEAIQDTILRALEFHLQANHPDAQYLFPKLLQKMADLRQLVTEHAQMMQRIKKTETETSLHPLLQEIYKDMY
Peroxisome proliferator-activated receptor gamma (Homo sapiens), sequence (P37231 whole entry, looked up): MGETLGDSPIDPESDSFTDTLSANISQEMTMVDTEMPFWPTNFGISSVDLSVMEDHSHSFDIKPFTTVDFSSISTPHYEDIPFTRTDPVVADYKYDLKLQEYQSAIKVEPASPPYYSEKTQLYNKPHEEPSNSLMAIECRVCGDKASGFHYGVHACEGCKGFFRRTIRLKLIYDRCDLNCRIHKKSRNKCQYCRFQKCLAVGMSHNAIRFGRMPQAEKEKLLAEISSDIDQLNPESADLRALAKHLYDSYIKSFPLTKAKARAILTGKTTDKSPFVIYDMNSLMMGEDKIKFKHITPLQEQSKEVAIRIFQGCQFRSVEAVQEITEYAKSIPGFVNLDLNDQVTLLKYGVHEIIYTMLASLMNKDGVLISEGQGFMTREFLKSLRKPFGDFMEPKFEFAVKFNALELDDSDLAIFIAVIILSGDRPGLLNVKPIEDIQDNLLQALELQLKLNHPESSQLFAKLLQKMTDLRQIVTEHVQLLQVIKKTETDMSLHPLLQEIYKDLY
Nuclear receptor ROR-gamma (Homo sapiens), sequence (P51449 whole entry, looked up): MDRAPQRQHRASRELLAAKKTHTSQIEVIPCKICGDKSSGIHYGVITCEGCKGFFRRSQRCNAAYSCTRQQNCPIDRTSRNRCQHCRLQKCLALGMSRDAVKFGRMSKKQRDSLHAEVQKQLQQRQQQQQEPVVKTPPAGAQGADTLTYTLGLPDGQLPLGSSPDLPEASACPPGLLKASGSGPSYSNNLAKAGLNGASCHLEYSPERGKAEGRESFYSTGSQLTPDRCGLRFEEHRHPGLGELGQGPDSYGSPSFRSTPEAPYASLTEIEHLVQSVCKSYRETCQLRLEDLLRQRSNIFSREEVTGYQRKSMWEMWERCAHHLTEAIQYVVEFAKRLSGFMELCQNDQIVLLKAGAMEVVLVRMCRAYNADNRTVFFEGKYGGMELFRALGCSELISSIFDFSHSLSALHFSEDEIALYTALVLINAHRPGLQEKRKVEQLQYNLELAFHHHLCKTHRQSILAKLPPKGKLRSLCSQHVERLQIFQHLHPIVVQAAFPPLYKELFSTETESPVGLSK
Glucocorticoid receptor (Homo sapiens), sequence (P04150 whole entry, looked up): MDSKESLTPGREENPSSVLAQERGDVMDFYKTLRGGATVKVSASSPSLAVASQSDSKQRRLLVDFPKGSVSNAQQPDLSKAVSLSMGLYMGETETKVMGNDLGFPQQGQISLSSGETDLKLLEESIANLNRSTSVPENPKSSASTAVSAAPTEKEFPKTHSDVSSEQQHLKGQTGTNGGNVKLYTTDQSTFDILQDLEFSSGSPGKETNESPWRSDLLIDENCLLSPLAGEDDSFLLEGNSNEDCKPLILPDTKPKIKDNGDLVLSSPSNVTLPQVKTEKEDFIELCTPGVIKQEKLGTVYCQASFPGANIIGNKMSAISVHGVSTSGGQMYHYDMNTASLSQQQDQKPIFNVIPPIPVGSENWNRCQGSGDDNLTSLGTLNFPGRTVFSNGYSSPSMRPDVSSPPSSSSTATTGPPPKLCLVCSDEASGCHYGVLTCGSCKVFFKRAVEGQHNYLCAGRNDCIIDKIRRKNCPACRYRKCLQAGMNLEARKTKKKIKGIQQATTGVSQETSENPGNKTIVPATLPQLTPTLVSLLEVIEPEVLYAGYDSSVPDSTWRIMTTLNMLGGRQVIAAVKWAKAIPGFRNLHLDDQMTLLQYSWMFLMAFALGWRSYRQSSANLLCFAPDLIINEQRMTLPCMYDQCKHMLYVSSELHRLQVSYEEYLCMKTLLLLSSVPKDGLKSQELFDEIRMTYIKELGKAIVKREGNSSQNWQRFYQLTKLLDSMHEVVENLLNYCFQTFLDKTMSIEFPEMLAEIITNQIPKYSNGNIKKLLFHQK
Tumor necrosis factor (Homo sapiens), sequence (P01375 whole entry, looked up): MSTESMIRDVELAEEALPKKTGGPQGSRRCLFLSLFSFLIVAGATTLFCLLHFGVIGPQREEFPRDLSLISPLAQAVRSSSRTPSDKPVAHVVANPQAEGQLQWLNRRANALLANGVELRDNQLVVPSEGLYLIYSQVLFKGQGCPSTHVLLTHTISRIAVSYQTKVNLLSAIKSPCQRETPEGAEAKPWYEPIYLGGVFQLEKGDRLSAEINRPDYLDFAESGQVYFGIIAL
Estrogen receptor (Homo sapiens), sequence (P03372 whole entry, looked up): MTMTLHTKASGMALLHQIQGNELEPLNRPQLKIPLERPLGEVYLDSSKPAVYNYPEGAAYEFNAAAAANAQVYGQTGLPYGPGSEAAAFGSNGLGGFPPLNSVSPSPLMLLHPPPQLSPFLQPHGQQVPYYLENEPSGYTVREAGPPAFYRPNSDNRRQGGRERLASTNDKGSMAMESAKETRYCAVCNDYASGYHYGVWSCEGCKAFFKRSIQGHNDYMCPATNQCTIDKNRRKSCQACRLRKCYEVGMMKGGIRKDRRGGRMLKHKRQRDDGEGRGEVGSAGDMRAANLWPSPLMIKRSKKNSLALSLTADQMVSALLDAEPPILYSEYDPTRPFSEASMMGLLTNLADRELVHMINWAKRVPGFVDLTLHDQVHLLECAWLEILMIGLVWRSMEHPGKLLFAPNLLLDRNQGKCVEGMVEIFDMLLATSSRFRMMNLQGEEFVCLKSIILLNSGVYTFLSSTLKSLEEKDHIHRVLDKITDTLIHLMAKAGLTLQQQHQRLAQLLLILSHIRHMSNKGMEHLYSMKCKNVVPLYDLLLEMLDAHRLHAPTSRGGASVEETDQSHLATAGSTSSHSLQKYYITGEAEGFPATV
Voltage-gated inwardly rectifying potassium channel KCNH2 (Homo sapiens), sequence (Q12809 whole entry, looked up): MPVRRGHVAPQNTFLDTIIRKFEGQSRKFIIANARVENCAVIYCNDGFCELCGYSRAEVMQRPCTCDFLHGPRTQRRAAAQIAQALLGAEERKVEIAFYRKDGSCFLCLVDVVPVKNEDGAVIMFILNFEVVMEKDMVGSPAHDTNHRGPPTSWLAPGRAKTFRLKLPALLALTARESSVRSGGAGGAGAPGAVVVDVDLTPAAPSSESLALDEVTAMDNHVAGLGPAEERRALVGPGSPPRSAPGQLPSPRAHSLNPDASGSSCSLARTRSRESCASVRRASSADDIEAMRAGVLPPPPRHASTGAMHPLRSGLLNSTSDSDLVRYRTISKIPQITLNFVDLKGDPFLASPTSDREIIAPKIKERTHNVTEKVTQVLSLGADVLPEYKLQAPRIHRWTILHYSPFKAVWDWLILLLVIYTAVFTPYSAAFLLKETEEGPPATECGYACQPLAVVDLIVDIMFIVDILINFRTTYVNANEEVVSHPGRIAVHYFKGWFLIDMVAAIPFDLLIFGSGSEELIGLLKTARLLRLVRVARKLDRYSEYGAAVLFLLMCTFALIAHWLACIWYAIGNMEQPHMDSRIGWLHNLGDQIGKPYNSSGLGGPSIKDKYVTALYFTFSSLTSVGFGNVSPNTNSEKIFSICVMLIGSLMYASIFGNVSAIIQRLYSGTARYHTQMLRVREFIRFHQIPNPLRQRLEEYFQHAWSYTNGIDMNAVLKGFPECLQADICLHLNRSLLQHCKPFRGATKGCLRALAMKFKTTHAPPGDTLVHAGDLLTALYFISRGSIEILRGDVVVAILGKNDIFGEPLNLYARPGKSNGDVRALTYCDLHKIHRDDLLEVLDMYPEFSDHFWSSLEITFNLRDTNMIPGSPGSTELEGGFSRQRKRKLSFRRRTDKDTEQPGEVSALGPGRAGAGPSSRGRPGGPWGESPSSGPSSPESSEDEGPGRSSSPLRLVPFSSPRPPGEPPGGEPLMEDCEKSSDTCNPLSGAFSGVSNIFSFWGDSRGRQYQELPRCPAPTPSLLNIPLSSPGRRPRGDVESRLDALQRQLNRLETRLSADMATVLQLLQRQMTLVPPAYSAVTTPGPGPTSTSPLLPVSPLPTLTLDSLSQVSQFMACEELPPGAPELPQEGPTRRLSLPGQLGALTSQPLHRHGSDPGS
Vitamin D3 receptor (Homo sapiens), sequence (P11473 whole entry, looked up): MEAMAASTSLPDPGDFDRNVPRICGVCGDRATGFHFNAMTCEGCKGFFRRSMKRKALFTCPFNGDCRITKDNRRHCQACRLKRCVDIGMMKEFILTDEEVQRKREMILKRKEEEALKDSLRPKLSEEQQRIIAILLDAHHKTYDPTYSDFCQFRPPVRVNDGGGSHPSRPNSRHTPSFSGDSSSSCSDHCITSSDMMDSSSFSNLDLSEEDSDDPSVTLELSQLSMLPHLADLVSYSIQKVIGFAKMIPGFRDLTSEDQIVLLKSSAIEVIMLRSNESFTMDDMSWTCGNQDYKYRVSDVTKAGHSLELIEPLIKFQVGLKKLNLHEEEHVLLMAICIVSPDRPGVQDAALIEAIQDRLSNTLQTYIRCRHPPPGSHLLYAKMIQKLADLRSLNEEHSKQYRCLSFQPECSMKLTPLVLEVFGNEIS

CC(=O)CC(=O)Nc1ccccc1
inactive: Potency [1] | outcome [2] | Potency [3] | Potency [4] | Potency [5] | activation [6] -8.89% | Potency [7] | outcome [8] | outcome [9] | Potency [10] | Potency [11] | Potency [12] | activation [13] -0.0343% and 0.349% | Potency [14] | Potency [15] | outcome [16]

Cc1cc(=O)oc2cc(O)cc(O)c12
inactive: Potency [1] | outcome [2] | Potency [4] | outcome [17] | activation [6] 9.06% | Potency [7] | outcome [9] | Potency [11] | Potency [18] | Potency [15] | outcome [16]
active: Potency [3] 6.31 µM | Potency [12] 13.3 µM | Potency [14] 7.5 µM

OCC(CO)(CBr)CBr
inactive: outcome [2] | Potency [3] | Potency [4] | Potency [19] | activation [6] -3.06% | Potency [7] | outcome [8] | outcome [9] | Potency [11] | Potency [12] | activation [13] -1.02% and -1.55% | Potency [14] | Potency [18] | Potency [15] | outcome [16]

C=CC(C)(O)CCCC(C)CCCC(C)CCCC(C)C (stereo not given)
inactive: Potency [1] | outcome [2] | Potency [4] | Potency [19] | outcome [17] | Potency [20] | activation [6] 1.44% | outcome [8] | outcome [9] | Potency [10] | Potency [11] | Potency [12] | activation [13] -0.414% | Potency [14] | outcome [16]

C=C(C#N)C(=O)OCC
inactive: Potency [3] | Potency [4] | Potency [5] | activation [6] -0.945% | Potency [7] | outcome [8] | outcome [9] | Potency [11] | Potency [12] | activation [13] -1.44% | Potency [14] | Potency [18] | Potency [15] | outcome [16]

O=[N+]([O-])c1ccc(F)cc1F
inactive: Potency [1] | Potency [3] | Potency [19] | outcome [17] | Potency [20] | outcome [8] | outcome [9] | Potency [10] | Potency [11] | Potency [12] | activation [13] 0.374% | Potency [14] | Potency [18] | Potency [15] | outcome [16]

Clc1nc2ccccc2nc1Cl
inactive: Potency [1] | outcome [2] | Potency [4] | Potency [5] | outcome [17] | Potency [20] | activation [6] 3.19% | Potency [7] | Potency [10] | Potency [11] | activation [13] -0.675% | Potency [14] | Potency [18]

O=C1OC(=O)c2ccccc21
inactive: Potency [1] | outcome [2] | Potency [3] | Potency [4] | Potency [5] | outcome [17] | Potency [20] | activation [6] 8.87% | Potency [7] | outcome [8] | outcome [9] | Potency [10] | Potency [11] | Potency [12] | activation [13] 0.114% | Potency [14] | Potency [15] | outcome [16]
